Data from ChEMBL document CHEMBL3988442, “University of Dundee, Small-Polar-MMV Screening Library” (2021).
In all, about 48,000 compounds went through this assay and about 13,000 (27%) showed an effect of 50% or more. The list shows a part of the results.

System: Wolbachia pipientis
Assay: Anti-Wolbachia Cell-Based Screen
Type: functional
Parameters: scale not given: in the data most compounds retested in dose-response had high values
Settings: 5 µM

**Q.** Which “Percent Effect” value does the source give for `CCN(CCNC(=O)C1CCN(C(C)=O)CC1)c1ccccc1C` here?
**A.** -4.01%

**Q.** Which “Percent Effect” value does the source give for `Cc1cc(NC(=O)CCN(CC2CCOC2)C2CC2)no1` (centres undefined) here?
**A.** 14.41%

**Q.** How did the “Percent Effect” value turn out when `O=C(c1cnn(-c2ccccc2F)c1)N1CCN(CCO)CC1` was run?
**A.** -7.046%

**Q.** How did the “Percent Effect” value turn out when `O=C(NC1CCCCNC1=O)c1cc2ccccc2[nH]c1=O` (centres undefined) was run?
**A.** 20.65%

**Q.** `Cn1cc(CNC2CC3(CCN(CC4CC4)CC3)c3ccccc32)cn1.O=C(O)C(F)(F)F.O=C(O)C(F)(F)F.O=C(O)C(F)(F)F` (centres undefined) was tested. Which “Percent Effect” value did it give?
**A.** -14.88%

**Q.** Which “Percent Effect” value does the source give for `CCc1cnc(N2CCN(Cc3ccncc3)CC2)s1` here?
**A.** -22.29%

**Q.** Which “Percent Effect” value does the source give for `Cc1nc(NC(C)C)nc2c1CN(Cc1nccn1C)CC2` here?
**A.** 3.247%

**Q.** With `Cc1nn(-c2ccccc2)c2nc(C(C)(C)CN3CCN(C)CC3)[nH]c12` as the compound, how does the “Percent Effect” value read?
**A.** 102.6%

**Q.** Which “Percent Effect” value does the source give for `CCc1nc(CNCC2(C(N)=O)CCOCC2)cs1` here?
**A.** 1.973%

**Q.** How did the “Percent Effect” value turn out when `CCN1Cc2ccccc2CC2(CCN(C(=O)N(C)C)CC2)C1=O` was run?
**A.** 108.4%

**Q.** Which “Percent Effect” value does the source give for `CCCc1nc(C)c(CNc2nc(C)nc3oc(C)nc23)s1` here?
**A.** 10.41%

**Q.** Which “Percent Effect” value does the source give for `CCCc1noc(CN2CCCC2c2ccsc2)n1` (centres undefined) here?
**A.** 1.014%

**Q.** For `Cc1cnn(CCC(=O)Nc2ccc(F)cc2OCC2CC2)c1`, which “Percent Effect” value is on record?
**A.** -3.72%

**Q.** Which “Percent Effect” value does the source give for `COc1cc(C(F)(F)F)sc1C(=O)O` here?
**A.** 103.8%

**Q.** With `Cc1ncc2c(n1)CN(Cc1cn3ccsc3n1)CC2` as the compound, how does the “Percent Effect” value read?
**A.** -12.96%

**Q.** With `O=C(NCc1cc[nH]n1)NCC(O)COc1cccc(F)c1` (centres undefined) as the compound, how does the “Percent Effect” value read?
**A.** -0.04004%

**Q.** For `CC(C)CS(=O)(=O)CC(=O)N(C)Cc1ccc(OC(F)F)cc1`, which “Percent Effect” value is on record?
**A.** -10.21%

**Q.** With `Cc1cccc2[nH]c(C3CCN(C(=O)c4ccc[nH]4)CC3)nc12` as the compound, how does the “Percent Effect” value read?
**A.** -3.208%

**Q.** With `Cn1ncnc1NS(=O)(=O)c1ccccc1` as the compound, how does the “Percent Effect” value read?
**A.** -4.376%

**Q.** With `CC(OCC1CC1)C(=O)N1CCCN(c2ncccc2C#N)CC1` (centres undefined) as the compound, how does the “Percent Effect” value read?
**A.** 0.6677%

**Q.** For `CC(C)NCC1(O)CCCN(CCC2CCCCC2)C1=O` (centres undefined), which “Percent Effect” value is on record?
**A.** -46.74%

**Q.** With `CCC(CO)NC(=O)Nc1ccc(OCC(F)(F)F)c(C)c1` (centres undefined) as the compound, how does the “Percent Effect” value read?
**A.** -12.14%

**Q.** With `CC(C)(C)c1nnc(CN2CCC(c3cc4ccccc4[nH]3)CC2)o1` as the compound, how does the “Percent Effect” value read?
**A.** 4.334%

**Q.** With `O=C(O)CSc1nnc(-c2ccco2)n1-c1ccccc1C(F)(F)F` as the compound, how does the “Percent Effect” value read?
**A.** -16%

**Q.** `COC(=O)CCNC(=O)C1CC(=O)N(C2CCCC2)C1` (centres undefined) was tested. Which “Percent Effect” value did it give?
**A.** -11.01%

**Q.** `Cc1nc(C2CCCN2C(=O)c2cc3c(s2)CCCC3)no1` (centres undefined) was tested. Which “Percent Effect” value did it give?
**A.** -3.152%

**Q.** `CCOC(=O)c1n[nH]cc1CN1CCCC(N(C)Cc2ccccc2)C1` (centres undefined) was tested. Which “Percent Effect” value did it give?
**A.** -2.39%

**Q.** Which “Percent Effect” value does the source give for `Cn1cc(C(O)CNC(=O)c2cc(Br)ccc2Cl)cn1` (centres undefined) here?
**A.** 133.1%

**Q.** For `COc1cc(F)ccc1C(C(=O)O)N(C)CCN1CCOCC1` (centres undefined), which “Percent Effect” value is on record?
**A.** -4.538%

**Q.** With `Cc1cc(F)ccc1OC1(C(=O)O)CCN(Cc2c[nH]cn2)CC1` as the compound, how does the “Percent Effect” value read?
**A.** -1.435%

**Q.** `O=C(O)[C@]12CN(CC3CCC3)C[C@H]1CN(c1cnccn1)C2` was tested. Which “Percent Effect” value did it give?
**A.** 5.69%

**Q.** `Cc1oc(C(C)C)cc1C(=O)N1C[C@H]2CC[C@@H]1CN(C(=O)N(C)C)C2` was tested. Which “Percent Effect” value did it give?
**A.** -18.45%

**Q.** `COCCc1noc(CN2CC(C)(c3ccccc3)CCC2=O)n1` (centres undefined) was tested. Which “Percent Effect” value did it give?
**A.** -4.269%

**Q.** For `c1cc(CNc2ncc(-c3cnccn3)c(C3CC3)n2)ccn1`, which “Percent Effect” value is on record?
**A.** 244.3%

**Q.** For `Cc1ccc(CN2CCOC3(CCCN(C(=O)c4ccco4)C3)C2)s1.O=C(O)C(F)(F)F` (centres undefined), which “Percent Effect” value is on record?
**A.** 12.79%

**Q.** Which “Percent Effect” value does the source give for `O=C(NCCNc1cnccn1)N1CCCC(N2CCCC2)C1` (centres undefined) here?
**A.** 106%

**Q.** How did the “Percent Effect” value turn out when `CN(C)C(=O)CN1C[C@@H]2CC[C@H](C1)N(C(=O)CCn1cncn1)C2` was run?
**A.** -10.88%

**Q.** How did the “Percent Effect” value turn out when `CN(C)c1cc(C(=O)Nc2ccccc2C(=O)NC(C)(C)C)ccn1` was run?
**A.** 0.03536%

**Q.** For `c1cnc(-c2nc(CN3CCn4c(nnc4C4CC4)C3)cs2)nc1`, which “Percent Effect” value is on record?
**A.** 13.95%

**Q.** Which “Percent Effect” value does the source give for `O=C(O)C(F)(F)F.O=C([C@@H]1CC[C@@H]2[C@@H](CCN2c2ccncn2)O1)N1CCCCO1` here?
**A.** 117.6%

**Q.** With `CC1(C)CNC(=O)CN(C(=O)Cc2ccccc2)C1` as the compound, how does the “Percent Effect” value read?
**A.** 98.91%

**Q.** With `Cc1ccccc1-c1cc(CC2(C(=O)O)CCOCC2)on1` as the compound, how does the “Percent Effect” value read?
**A.** 97.16%

**Q.** `CN(C)C(=O)CN1CCOCC2(C1)CN(c1ncc(F)cn1)CCO2.O=C(O)C(F)(F)F` (centres undefined) was tested. Which “Percent Effect” value did it give?
**A.** 98.39%

**Q.** With `Cn1nccc1C1CCN(Cc2csc(-c3ncccn3)n2)CC1` as the compound, how does the “Percent Effect” value read?
**A.** 5.984%

**Q.** For `CCn1nnc(NCc2ccccc2OCc2ccc(Cl)cc2)n1`, which “Percent Effect” value is on record?
**A.** 122%

**Q.** How did the “Percent Effect” value turn out when `CN(c1ccncn1)C1CC2(CCN(C(=O)c3ccsc3)C2)C1` (centres undefined) was run?
**A.** 9.271%

**Q.** `Cc1ccc(-c2nc(C(=O)NCC3CCOC3)cs2)cc1` (centres undefined) was tested. Which “Percent Effect” value did it give?
**A.** 113.2%

**Q.** `O=C1CC[C@H]2CN(Cc3ncc[nH]3)CC[C@H]2N1CC1CCNCC1` was tested. Which “Percent Effect” value did it give?
**A.** -8.264%

**Q.** Which “Percent Effect” value does the source give for `CC(C)(C)C(=O)N1CCN(CCOc2cccc(C#N)c2)CC1` here?
**A.** 23.12%

**Q.** How did the “Percent Effect” value turn out when `CN(C)S(=O)(=O)N1CCCC(c2cccc(Cc3ccccc3)n2)C1` (centres undefined) was run?
**A.** 7.511%

**Q.** For `CN(Cc1ccncn1)C(=O)c1cccc(CCC(C)(C)O)c1`, which “Percent Effect” value is on record?
**A.** -19.37%

**Q.** Which “Percent Effect” value does the source give for `COc1ccc(-c2cc(CC3(NCc4ccc(C)o4)COC3)no2)cc1` here?
**A.** 0%

**Q.** `CCO[C@H]1CO[C@@]2(CCCN(Cc3scnc3C)C2)C1.O=C(O)C(F)(F)F` was tested. Which “Percent Effect” value did it give?
**A.** 114.2%

**Q.** For `CNC(=O)C1Cn2ccnc2C2(CCN(Cc3csc(C)n3)CC2)O1` (centres undefined), which “Percent Effect” value is on record?
**A.** 2.029%

**Q.** For `Cn1ccc(C(=O)N2CCC(Cc3cnc4[nH]ccc4c3)CC2)n1`, which “Percent Effect” value is on record?
**A.** -9.979%

**Q.** How did the “Percent Effect” value turn out when `COc1ccc(C(C)N2CCC(C(=O)N(C)C)CC2)cc1Cl` (centres undefined) was run?
**A.** 13.21%

**Q.** `COCC1CN(Cc2cc(C)on2)Cc2cnn(C)c21.O=C(O)C(F)(F)F.O=C(O)C(F)(F)F` (centres undefined) was tested. Which “Percent Effect” value did it give?
**A.** -1.756%

**Q.** Which “Percent Effect” value does the source give for `CC(NC1(CNC(=O)NC2CC2)CCOCC1)c1ccccc1` (centres undefined) here?
**A.** 5.387%

**Q.** With `Fc1ccc(CN2CCC(c3n[nH]c4nccnc34)CC2)cc1F` as the compound, how does the “Percent Effect” value read?
**A.** -10.9%

**Q.** For `CC(=O)NCC(=O)N1CCOC2(CCCN(c3ccc(C)nn3)C2)C1` (centres undefined), which “Percent Effect” value is on record?
**A.** 107.9%

**Q.** For `CS(=O)(=O)NC(=O)c1cnc2c(cnn2C2CCCC2)c1`, which “Percent Effect” value is on record?
**A.** -4.215%

**Q.** For `CNC(=O)c1cccc(C2CNCCN2C(=O)c2cccc(F)c2)c1.Cl` (centres undefined), which “Percent Effect” value is on record?
**A.** 87.98%

**Q.** `CS(=O)(=O)NCc1cncc2c1CCN(C(=O)c1cccnc1)C2.Cl.Cl` was tested. Which “Percent Effect” value did it give?
**A.** 94.15%

**Q.** `CN(CC(=O)N1CCCC1)Cc1nc2c(cnn2C)c(=O)[nH]1` was tested. Which “Percent Effect” value did it give?
**A.** 28.73%
